Among all 39,000 compounds or so, about 3,300 (8.5%) were called active. The sample holds actives, similar compounds and a random draw of the others, so the mix is not that of the screen.

The test system of this assay is HepG2. The assay can be described thus: cytotoxicity call (relative viability < 0.9). The conditions noted are these: 10 µM.
In the case of `C[C@H]1CN([C@@H](C)CO)C(=O)CCCn2nncc2CO[C@H]1CN(C)C(=O)Oc1ccc2ccccc2c1`, the cytotoxicity call is “inactive”.
Take `CC(=O)Oc1ccc(C=Cc2cc(OC(C)=O)cc(OC(C)=O)c2)cc1`: the cytotoxicity call is “inactive”.
The result for `C[C@H](CO)N1C[C@H](C)[C@@H](CN(C)C(=O)Oc2ccc3ccccc3c2)OCc2cn(nn2)CCCC1=O` reads “inactive”.
Regarding `Clc1ccc(Cl)cc1`, the cytotoxicity call is “inactive”.
In the case of `NCCc1nnc2n1CCCCC2`, the cytotoxicity call is “inactive”.
As for `Cn1cc(N2C[C@@H]3CNC[C@@H]3C2=O)cn1`, the cytotoxicity call was “inactive”.
Take `Oc1cc2c(cc1O)CNCC2`: the cytotoxicity call is “inactive”.
For the molecule `CS(=O)(=O)N1CCO[C@]2(COCCN(Cc3ccncc3)C2)C1`, the cytotoxicity call was “inactive”.
As for `CC(=O)OCC1=C2C(=O)[O][Zn][O]C(=O)[C@@H](N)CCCC(=O)N[C@@H]3C(=O)N2[C@@H]3SC1`, the cytotoxicity call was “inactive”.
`O=S(=O)(O)O.Oc1cccc2cccnc12`: the cytotoxicity call was “active”.
In the case of `O=C1C=C2C(=CCOC2O)O1` (stereo unspecified), the cytotoxicity call was “active”.
`CC(C)(C)[C@H]1CC[C@@]2(CC1)C[C@@H](C[Si](C)(C)C)OO2`: the cytotoxicity call was “inactive”.
The result for `[N-]=[N+]=CC(=O)OCC(N)C(=O)O` (stereo unspecified) reads “active”; that for `NC(=O)c1cc([N+](=O)[O-])cc([N+](=O)[O-])c1` [listing 1 of 2 here], “inactive”; that for `NC(=O)c1cc([N+](=O)[O-])cc([N+](=O)[O-])c1` [listing 2 of 2 here], “inactive”.
The result for `CN(C)[C@@H](CN)c1cccc(C(F)(F)F)c1` reads “inactive”.
Consider `CNC1C(O)C(OC2C(N)CC(N)C(OC3OC(C(C)O)C(O)C(O)C3N)C2O)OCC1(C)O` (stereo unspecified), for which the cytotoxicity call is “inactive”.
Regarding `CC1CC(C)C(=O)C(C(O)CC2CC(=O)NC(=O)C2)C1` (stereo unspecified), the cytotoxicity call is “active”.
`Cc1cnc[nH]1`: the cytotoxicity call is “inactive”.
For the molecule `CC(=O)O[C@H]1C[C@@H]2CC[C@@H]3[C@H](CC[C@@]4(C)[C@H]3C[C@H]([N+]3(C)CCCCC3)[C@@H]4OC(C)=O)[C@@]2(C)C[C@@H]1[N+]1(C)CCCCC1`, the cytotoxicity call was “inactive”.
The result for `CN1C(=O)/C(=C/c2cn(CC(=O)N3CCOCC3)c3ccccc23)C(=O)NC1=S` reads “inactive”.
As to `O=c1cccc2n1C[C@@H]1CNC[C@H]2C1`, the cytotoxicity call was “inactive”.
As for `NCC(=O)c1ccccc1`, the cytotoxicity call was “inactive”.
Regarding `CC[C@H]1/C=C/C=C/C[C@@H](C)[C@H](O)[C@@](C)(O)C(=O)[C@@H](C)[C@H](O)[C@@H](C)C(=O)[C@@H](C)[C@H](O)[C@@H](C)/C=C/C(=O)O[C@@H]2[C@H](C)[C@H](CC1)O[C@]1(CC[C@H](C)[C@H](C[C@@H](C)O)O1)[C@H]2C`, the cytotoxicity call was “inactive”.
On to `O=C1C[C@@H](c2ccc(O)cc2)CN1`, for which the cytotoxicity call was “inactive”.
As to `COc1cc(OC)c(OC)cc1C=O`, the cytotoxicity call was “active”.
For the molecule `CCN1CCN(c2nc([N+](=O)[O-])nn2C)CC1`, the cytotoxicity call is “inactive”.
Regarding `COC(=O)C[C@@H]1CC[C@H]2NC[C@H](O)COC[C@@H]2O1`, the cytotoxicity call was “inactive”.
On to `CO[C@H]1[C@@H](O)[C@@H](O[C@H]2CC[C@]3(C=O)[C@@H]4[C@@H](CC[C@]3(O)C2)[C@@]2(O)CC[C@H](C3=CC(=O)OC3)[C@@]2(C)C[C@H]4OC(C)=O)O[C@@H](C)[C@@H]1OC(C)=O`, for which the cytotoxicity call is “inactive”.
The result for `Cc1c(N)nc([C@H](CC(N)=O)NC[C@@H](N)C(N)=O)nc1C(=O)N[C@H](C(=O)N[C@@H](C)[C@H](O)[C@@H](C)C(=O)N[C@@H](C(=O)NCCc1nc(-c2nc(C(=O)NCCC[S+](C)C)cs2)cs1)[C@@H](C)O)[C@@H](O[C@H]1O[C@H](CO)[C@H](O)[C@@H](O)[C@H]1O[C@H]1O[C@H](CO)[C@@H](O)[C@H](OC(N)=O)[C@@H]1O)c1c[nH]cn1` reads “inactive”; that for `COC(=O)[C@]1(Cc2ccccc2CN=[N+]=[N-])N=C(c2ccc(OCCCO)cc2)O[C@@H]1c1ccccc1CN=[N+]=[N-]`, “active”.
Regarding `O[C@H]1[C@H]2[C@H](O)CCCN2C[C@H]1O`, the cytotoxicity call was “inactive”.
As for `COc1ccc(OC)c(CN)c1`, the cytotoxicity call is “inactive”.
The result for `CCN(Cc1ccc(Cl)nc1)C(=C[N+](=O)[O-])NC` reads “inactive”; that for `[N-]=[N+]=NCc1ccccc1C[C@]1(C(=O)NCc2ccccc2)N=C(c2ccc(OCCCO)cc2)O[C@H]1c1ccccc1N=[N+]=[N-]`, “active”.
For the molecule `CC1(C)NN1CCCN1NC1(C)C` (stereo unspecified), the cytotoxicity call was “inactive”.
Turning to `COC(=O)[C@]1(Cc2ccccc2N=[N+]=[N-])N=C(c2ccc(OCCCO)cc2)O[C@@H]1c1ccccc1N=[N+]=[N-]`, the cytotoxicity call is “active”.
The result for `C=CCN=C=S` reads “active”; that for `Cc1csc(CCN)n1`, “inactive”.
On to `O=c1[nH]c2ccccc2n1CCCN1CCC(n2c(=O)[nH]c3cc(Cl)ccc32)CC1`, for which the cytotoxicity call is “inactive”.
Regarding `Cc1[nH]c2ccccc2c1CCN`, the cytotoxicity call was “inactive”.
For `CC(C)C[C@@H]1NC[C@@H]2CCCN2C1=O`, the cytotoxicity call was “inactive”.
Regarding `NNc1ccn([C@@H]2O[C@H](CO)[C@@H](O)[C@H]2O)c(=O)n1`, the cytotoxicity call is “inactive”.
Regarding `O=c1ccc(=O)[nH][nH]1`, the cytotoxicity call is “inactive”.
In the case of `C1CCN2C(C3N4CCCCN34)N2C1` (stereo unspecified), the cytotoxicity call is “inactive”.
As to `N#C[C@H]1NCc2cnnn2-c2ccccc21`, the cytotoxicity call was “inactive”.
The result for `O=C1N[C@@H]2C(=C[C@H](O)[C@@H](O)[C@H]2O)c2cc3c(c(O)c21)OCO3` reads “active”.
The result for `Cn1c(CCN)nc2ccccc21` reads “inactive”; that for `NC(=N[N+](=O)[O-])NCCC[C@H](N)C(=O)O`, “inactive”; that for `O=C1NCC2(CNC2)O1`, “inactive”.
Regarding `CC1(C)C(=O)C=CC2(C)C1=C(O)C(=O)C1(C)C2CCC2(C)C(c3ccoc3)CC3OC321` (stereo unspecified), the cytotoxicity call is “active”.
Turning to `CNC(=O)[C@@H]1COC[C@@H]2CN(CC(C)C)C[C@@H]21`, the cytotoxicity call is “inactive”.
For `CCOC(=O)[C@H]1[C@@H](C=C(C)C)C1(C)C`, the cytotoxicity call is “inactive”.
Take `N[C@@H](c1ccccc1)[C@@H](N)c1ccccc1`: the cytotoxicity call is “inactive”.
In the case of `CC(C)C[C@@H](N)C1(c2ccc(Cl)cc2)CCC1`, the cytotoxicity call was “inactive”.
Consider `CCCC(=O)O[C@H]1CN2CC[C@H](O)[C@@H]2[C@@H](O)[C@@H]1O`, for which the cytotoxicity call is “inactive”.
In the case of `C1CC2(CCN1)OCCO2`, the cytotoxicity call is “inactive”.
On to `N[C@H]1CCN(c2cccnc2)C1`, for which the cytotoxicity call was “inactive”.
In the case of `COc1cc2c(cc1OC)C13CCN4CC5=CCOC6CC(=O)N2C1C6C5CC43` (stereo unspecified), the cytotoxicity call is “inactive”.
Consider `COCCCNC(=O)[C@]1(Cc2ccccc2N=[N+]=[N-])N=C(c2ccc(OCCCO)cc2)O[C@@H]1c1ccccc1N=[N+]=[N-]`, for which the cytotoxicity call was “inactive”.
`O=C(O)c1ccc(=O)[nH]c1`: the cytotoxicity call was “inactive”.

Source of the values: the antibiotic and cytotoxicity screens of Wong et al. (2023).
